In test [1] the target is Androgen receptor (Homo sapiens) (UniProt P10275). The test can be described thus: qHTS assay to identify small molecule antagonists of the androgen receptor (AR) signaling pathway using the MDA cell line in the presence of 0.5 nM R1881 (AID 1259243). Note: nearly all actives have a fitted effect of over 50% in size. Note: potency is the fitted concentration of half-maximal effect. A digest of the protocol:
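Reporter cells cultured without CO2 receive test chemicals, then 0.5 nM R1881 final; after 16 hr at 37C, ONE-Glo is added and light output recorded.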
In general terms: In qHTS, concentration-response curves come from the screen itself.

Test [2] is described as follows: qHTS assay to identify small molecule HDAC inhibitors (AID 1259364).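 Note: wild-type HCT-116 cells with endogenous class I/II HDAC activity; top concentration of the series differs between compounds; nearly all actives have a fitted effect of over 45% in size.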 A digest of the protocol:
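Read-out: luminescence of HDAC-Glo I/II reagent, 30 min RT, reflecting class I/II deacetylase activity in whole HCT-116 cells pre-exposed 2 h to DMSO-dissolved compounds.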

The nature of test [3]: qHTS assay to identify small molecule HDAC inhibitors - cell viability counter screen (AID 1259365). Note: series mostly up to about 92 µM; nearly all actives have a fitted effect of over 50% in size. A digest of the protocol:
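Wild-type HCT-116 cells were seeded at 1,500 per well, incubated overnight at 37 C, then exposed to compounds in DMSO for 2hr. Viability was read by CellTiter-Glo luminescence after 30min at room temperature.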

A short description of test [4]: qHTS assay to identify small molecule agonists of the sonic hedgehog signaling (Shh) pathway - cell viability counter screen (AID 1259366). Note: nearly all actives have a fitted effect of over 50% in size. Note: potency is the fitted concentration of half-maximal effect. The method, boiled down: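 NIH/3T3-derived 3T3 Gli1-Luc cells (stable Gli1-responsive firefly luciferase reporter) were seeded, rested 4 hr at 37 C/5% CO2, then exposed to compounds in DMSO for 24 hr; viability was read by CellTiter-Fluor fluorescence in the same wells.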

The nature of test [5]: qHTS assay to identify small molecule antagonists of the sonic hedgehog signaling (Shh) pathway - cell viability counter screen (AID 1259367). Note: nearly all actives have a fitted effect of over 55% in size. Note: potency is the fitted concentration of half-maximal effect. A digest of the protocol:
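NIH/3T3-derived Gli1-Luc reporter cells, 2,000/well, plated 4 hr before compound addition, then stimulated with conditioned medium for 24 hr at 37C. Viability measured in the same wells by CellTiter-Fluor fluorescence, reagent added at 23 hr for 1 hr.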

Test [6] is described as follows: qHTS assay to identify small molecule agonists of the sonic hedgehog signaling (Shh) pathway (AID 1259368; calls by dose curve; note: series mostly up to about 92 µM; nearly all actives have a fitted effect of over 15% in size). The method, boiled down: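 A Gli1 transcriptional response element controlled firefly luciferase in 3T3Gli1-Luc cells. Compounds and a positive control were added 4 hr after plating, and cells were incubated a further 24 hr at 37 C before luminescence detection.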

Test [7] is described as follows: qHTS assay to identify small molecule antagonists of the sonic hedgehog signaling (Shh) pathway (AID 1259369; calls by dose curve; note: nearly all actives have a fitted effect of over 45% in size; note: potency is the fitted concentration of half-maximal effect). The method, boiled down: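 For antagonist detection, the reporter line received test compounds together with conditioned medium, incubated 24hr at 37 C, 5% CO2, then luminescence was recorded following 30min room-temperature luciferase reagent incubation.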

In test [8] the target is Estrogen receptor beta (Homo sapiens) (UniProt Q92731). The test can be described thus: qHTS assay to identify small molecule antagonists of the estrogen receptor beta (ER-beta) signaling pathway (AID 1259378; active = well fitted inhibition curve with a large enough effect in the signal ratio in the repeat runs, not every such curve was filed as active; the % refers to the signal ratio; note: potency is the fitted concentration of half-maximal effect). The method, boiled down:
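ER-beta-UAS-bla HEK293T cells in 2% charcoal-stripped FBS medium treated with compound plus 1nM final 17-beta-estradiol for 16 hr at 37C. Beta-lactamase reporter read by FRET substrate fluorescence after 2 hours at room temperature.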

The nature of test [9]: qHTS assay to identify small molecule agonists of the androgen receptor (AR) signaling pathway in the presence of an antagonist - cell viability counter screen (AID 1259379). Note: nearly all actives have a fitted effect of over 25% in size. Note: potency is the fitted concentration of half-maximal effect. The method, boiled down: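 Seed MDA-kb2 at 3,000 cells/well; incubate 5 hr, 37C, 0% CO2. Add nilutamide to 3.0uM final, then pin compounds at 15 concentrations. Incubate 16 hr. Add CellTiter-Fluor at 15 hr, read fluorescence after 1 hr.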

A short description of test [10]: qHTS assay to identify small molecule agonists of the estrogen receptor beta (ER-beta) signaling pathway - cell viability counter screen (AID 1259380). Note: nearly all actives have a fitted effect of over 30% in size. Note: potency is the fitted concentration of half-maximal effect. A digest of the protocol: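 CellTiter-Glo read, 30 min RT, same wells as bla assay; cells ER-beta-UAS-bla HEK293T; 16 hr compound, 37C; medium 2% charcoal-stripped FBS.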
Test [11] has as its target Androgen receptor (Homo sapiens) (UniProt P10275). Kind of test: qHTS assay to identify small molecule agonists of the androgen receptor (AR) signaling pathway in the presence of an antagonist (AID 1259381; calls by dose curve; note: nearly all actives have a fitted effect of over 15% in size). A digest of the protocol:
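Test compounds at 15 concentrations were incubated for 16hr with MDA-kb2 reporter cells in presence of 3.0uM nilutamide (final). Signal: ONE-Glo luciferase luminescence.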

A short description of test [12]: qHTS assay to identify small molecule antagonists of the estrogen receptor beta (ER-beta) signaling pathway - cell viability counter screen (AID 1259382). Note: nearly all actives have a fitted effect of over 55% in size. Note: potency is the fitted concentration of half-maximal effect. The method, boiled down:
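In this multiplexed counter screen, cells were seeded at 2,000 per well in medium with 2% charcoal-stripped FBS and incubated 6 hr before compound and 1nM final E2 were added. Sixteen hours later, ATP-based luminescence reported viability.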

Test [13] is described as follows: qHTS assay to identify small molecule agonists or antagonists of the thyroid stimulating hormone receptor (TSHR) signaling pathway - wild type cell line counter screen (AID 1259384; calls by dose curve). The method, boiled down:
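Wild-type Hek293 cells, 800/well, 18 h at 37C, then compound with Ro20-1724 for 30 min RT. cAMP by HTRF (cAMP-d2/anti-cAMP cryptate), 1 h RT, fluorescence read. 15 concentrations, triplicates.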

Test [14] has as its target Thyrotropin receptor (Homo sapiens) (UniProt P16473). The test can be described thus: qHTS assay to identify small molecule antagonists of the thyroid stimulating hormone receptor (TSHR) signaling pathway (AID 1259385; calls by dose curve; note: nearly all actives have a fitted effect of over 20% in size). The method, boiled down: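 TSHR-HEK293 cells (800/well) plated 18 h, then compounds with Ro20-1724 and TSH at 1.5 ng/mL final, 30 min at room temperature. cAMP quantified by HTRF (cAMP-d2/anti-cAMP-cryptate, 1 h); 15 concentrations in triplicate.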

A short description of test [15]: qHTS assay to identify small molecule agonists of the estrogen receptor alpha (ER-alpha) signaling pathway in the presence of an antagonist - cell viability counter screen (AID 1259386).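 Note: cells exposed to compounds for 22 h at 37 °C before the viability read; nearly all actives have a fitted effect of over 30% in size.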 Note: potency is the fitted concentration of half-maximal effect. A digest of the protocol:
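Viability counter screen using VM7Luc4E2 (full-length ER-alpha, four ERE-luciferase). The cells were treated with compounds alongside ICI-182,780 10.0nM for 22hr, and live-cell protease fluorescence was quantified with CellTiter-Fluor.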

Test [16] concerns the target Progesterone receptor (Homo sapiens) (UniProt P06401). Kind of test: qHTS assay to identify small molecule agonists of the progesterone receptor (PR) signaling pathway (AID 1346784; calls by dose curve; note: nearly all actives have a fitted effect of over 30% in size). A digest of the protocol:
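PR-UAS-bla HEK 293T cells carrying a UAS-driven beta-lactamase reporter were seeded in medium with 2% charcoal-stripped FBS, preincubated 6 hr at 37C, then exposed to compounds in DMSO for 16 hr; agonism was read by LiveBLAzer B/G FRET fluorescence.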

In test [17] the target is Estrogen receptor (Homo sapiens) (UniProt P03372). The test can be described thus: qHTS assay to identify small molecule agonists of the estrogen receptor alpha (ER-alpha) signaling pathway in the presence of an antagonist (AID 1259383; calls by dose curve; note: top concentration of the series differs between compounds; nearly all actives have a fitted effect of over 15% in size). A digest of the protocol:
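Stably transfected VM7Luc4E2 reporter cells, kept 5 days in charcoal-stripped serum, received ICI-182,780 at 10.0nM final before compound addition. Following 22hr incubation at 37C and 5% CO2, luciferase signal was read by luminescence.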

The nature of test [18]: qHTS assay to identify small molecule phospholipidosis (PLD) inducers (AID 1259344; active = well fitted curve in the direction sought with a large enough effect; an effect the other way counts as inactive or inconclusive). The method, boiled down:
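HepG2 cells, 900/well, treated with compound plus LipidTOX Red for 24 h at 37 C; amiodarone positive and DMSO negative controls. Fixed with paraformaldehyde/Hoechst, then high-content imaging scored LipidTOX pit count and integrated intensity per well and per cell.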

The target of test [19] is Estrogen receptor beta (Homo sapiens) (UniProt Q92731). Kind of test: qHTS assay to identify small molecule agonists of the estrogen receptor beta (ER-beta) signaling pathway (AID 1259377; active = well fitted activation curve with a large enough effect in the signal ratio in the repeat runs, not every such curve was filed as active; the % refers to the signal ratio). The method, boiled down: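 ER-beta-UAS-bla HEK293T (GripTite) cells carrying a UAS-driven beta-lactamase reporter, in medium with 2% charcoal-stripped FBS, were exposed to compounds for 16 hr at 37C; LiveBLAzer B/G FRET substrate was then added and fluorescence read after 2 hours at room temperature.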
Chain of Estrogen receptor beta (Homo sapiens) (Q92731 whole entry, looked up): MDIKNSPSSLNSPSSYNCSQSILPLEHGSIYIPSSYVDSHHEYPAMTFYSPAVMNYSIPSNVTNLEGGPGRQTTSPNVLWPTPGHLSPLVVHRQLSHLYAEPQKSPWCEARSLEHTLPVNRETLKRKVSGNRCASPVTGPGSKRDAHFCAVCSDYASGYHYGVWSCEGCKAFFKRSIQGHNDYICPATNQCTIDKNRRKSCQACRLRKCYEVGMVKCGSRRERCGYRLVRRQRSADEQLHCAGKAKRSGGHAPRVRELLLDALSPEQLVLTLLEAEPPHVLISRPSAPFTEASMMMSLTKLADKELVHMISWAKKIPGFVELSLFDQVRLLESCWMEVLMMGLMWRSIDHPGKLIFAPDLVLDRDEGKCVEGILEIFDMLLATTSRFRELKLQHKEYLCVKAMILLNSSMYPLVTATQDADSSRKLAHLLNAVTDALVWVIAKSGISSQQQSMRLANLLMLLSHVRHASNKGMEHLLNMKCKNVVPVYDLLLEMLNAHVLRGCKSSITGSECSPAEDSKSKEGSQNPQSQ

Test [20] concerns the target Estrogen receptor (Homo sapiens) (UniProt P03372). The test can be described thus: qHTS assay to identify small molecule antagonists of the estrogen receptor alpha (ER-alpha) signaling pathway using the BG1 cell line in the presence of 0.1 nM 17-beta-estradiol (AID 1259244). Note: nearly all actives have a fitted effect of over 50% in size. A digest of the protocol: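 Estradiol at 0.1 nM (final) stimulates the endogenous ER-alpha of VM7Luc4E2 cells carrying an ERE-driven luciferase; compounds are co-incubated 22 h at 37C and luciferase output quantified by luminescence.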

A number with no mark means an inactive call. Records with an inconclusive call do not appear. Calls of active or inactive are those of the source. Unless noted, calls come from the whole dose curve; as a rule, active = well fitted curve in the direction sought with a large enough effect in the repeat runs; inconclusive = weak or mixed curves; inactive = no such curve, though single readings can be large; an effect the other way counts as inactive or inconclusive.

Chain of Androgen receptor (Homo sapiens) (P10275 whole entry, looked up): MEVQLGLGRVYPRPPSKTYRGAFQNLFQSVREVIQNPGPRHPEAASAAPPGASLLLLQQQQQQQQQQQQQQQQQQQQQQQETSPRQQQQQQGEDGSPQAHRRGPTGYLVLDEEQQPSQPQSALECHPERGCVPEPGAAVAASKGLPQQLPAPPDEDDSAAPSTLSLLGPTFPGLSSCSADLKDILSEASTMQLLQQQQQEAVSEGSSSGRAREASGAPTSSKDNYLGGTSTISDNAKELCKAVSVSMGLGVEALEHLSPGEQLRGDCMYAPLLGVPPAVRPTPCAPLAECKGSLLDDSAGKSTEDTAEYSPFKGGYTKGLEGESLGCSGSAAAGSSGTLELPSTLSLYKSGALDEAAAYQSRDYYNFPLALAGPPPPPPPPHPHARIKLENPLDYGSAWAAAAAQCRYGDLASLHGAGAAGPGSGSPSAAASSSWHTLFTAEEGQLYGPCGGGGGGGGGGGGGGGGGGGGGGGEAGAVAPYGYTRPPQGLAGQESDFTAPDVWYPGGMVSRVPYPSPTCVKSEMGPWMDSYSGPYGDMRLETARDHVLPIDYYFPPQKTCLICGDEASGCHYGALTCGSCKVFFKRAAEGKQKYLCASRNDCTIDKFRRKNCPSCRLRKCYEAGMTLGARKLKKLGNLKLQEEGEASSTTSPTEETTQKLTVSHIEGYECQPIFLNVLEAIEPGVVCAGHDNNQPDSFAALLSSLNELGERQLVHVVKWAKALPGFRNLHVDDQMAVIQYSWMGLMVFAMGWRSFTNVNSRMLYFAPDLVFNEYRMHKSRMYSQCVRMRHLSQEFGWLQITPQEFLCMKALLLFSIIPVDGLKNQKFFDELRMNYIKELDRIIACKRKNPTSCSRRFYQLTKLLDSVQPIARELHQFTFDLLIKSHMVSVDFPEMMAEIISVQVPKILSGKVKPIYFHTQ
Chain of Estrogen receptor (Homo sapiens) (P03372 whole entry, looked up): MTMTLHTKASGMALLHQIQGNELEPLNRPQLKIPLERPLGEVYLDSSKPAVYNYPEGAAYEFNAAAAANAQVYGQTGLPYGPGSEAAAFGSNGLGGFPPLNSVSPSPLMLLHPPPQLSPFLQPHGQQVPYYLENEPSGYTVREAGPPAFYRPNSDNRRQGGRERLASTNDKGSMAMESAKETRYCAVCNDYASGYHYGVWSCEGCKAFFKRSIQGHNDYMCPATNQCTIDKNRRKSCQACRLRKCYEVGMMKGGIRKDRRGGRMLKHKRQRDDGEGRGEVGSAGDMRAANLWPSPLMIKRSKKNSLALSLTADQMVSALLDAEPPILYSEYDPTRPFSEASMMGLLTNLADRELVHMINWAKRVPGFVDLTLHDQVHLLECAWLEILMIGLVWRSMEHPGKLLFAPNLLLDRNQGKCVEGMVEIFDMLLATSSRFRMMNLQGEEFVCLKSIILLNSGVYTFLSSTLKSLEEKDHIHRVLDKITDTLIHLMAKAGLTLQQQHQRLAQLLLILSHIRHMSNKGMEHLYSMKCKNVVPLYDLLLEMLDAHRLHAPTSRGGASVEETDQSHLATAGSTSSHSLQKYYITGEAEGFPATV
Chain of Thyrotropin receptor (Homo sapiens) (P16473 whole entry, looked up): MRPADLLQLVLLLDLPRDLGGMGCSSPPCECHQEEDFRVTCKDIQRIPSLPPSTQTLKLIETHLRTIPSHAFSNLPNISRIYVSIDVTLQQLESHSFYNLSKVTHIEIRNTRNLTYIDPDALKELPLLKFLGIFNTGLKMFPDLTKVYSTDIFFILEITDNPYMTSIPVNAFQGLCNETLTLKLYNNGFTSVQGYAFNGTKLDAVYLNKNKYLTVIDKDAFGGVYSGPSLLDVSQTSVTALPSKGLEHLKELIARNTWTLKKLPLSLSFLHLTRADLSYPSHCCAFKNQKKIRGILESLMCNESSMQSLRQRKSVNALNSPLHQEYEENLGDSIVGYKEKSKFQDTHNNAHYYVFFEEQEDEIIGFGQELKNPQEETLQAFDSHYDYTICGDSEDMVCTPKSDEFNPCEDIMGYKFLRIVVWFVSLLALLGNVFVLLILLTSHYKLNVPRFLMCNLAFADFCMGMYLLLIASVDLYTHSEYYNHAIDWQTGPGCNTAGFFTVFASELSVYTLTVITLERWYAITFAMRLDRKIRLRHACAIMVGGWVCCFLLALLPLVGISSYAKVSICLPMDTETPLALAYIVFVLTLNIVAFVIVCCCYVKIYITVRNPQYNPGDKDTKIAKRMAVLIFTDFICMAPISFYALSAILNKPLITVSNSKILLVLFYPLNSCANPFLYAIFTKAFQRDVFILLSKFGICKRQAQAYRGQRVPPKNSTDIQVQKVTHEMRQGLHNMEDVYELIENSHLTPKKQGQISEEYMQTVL
Chain of Progesterone receptor (Homo sapiens) (P06401 whole entry, looked up): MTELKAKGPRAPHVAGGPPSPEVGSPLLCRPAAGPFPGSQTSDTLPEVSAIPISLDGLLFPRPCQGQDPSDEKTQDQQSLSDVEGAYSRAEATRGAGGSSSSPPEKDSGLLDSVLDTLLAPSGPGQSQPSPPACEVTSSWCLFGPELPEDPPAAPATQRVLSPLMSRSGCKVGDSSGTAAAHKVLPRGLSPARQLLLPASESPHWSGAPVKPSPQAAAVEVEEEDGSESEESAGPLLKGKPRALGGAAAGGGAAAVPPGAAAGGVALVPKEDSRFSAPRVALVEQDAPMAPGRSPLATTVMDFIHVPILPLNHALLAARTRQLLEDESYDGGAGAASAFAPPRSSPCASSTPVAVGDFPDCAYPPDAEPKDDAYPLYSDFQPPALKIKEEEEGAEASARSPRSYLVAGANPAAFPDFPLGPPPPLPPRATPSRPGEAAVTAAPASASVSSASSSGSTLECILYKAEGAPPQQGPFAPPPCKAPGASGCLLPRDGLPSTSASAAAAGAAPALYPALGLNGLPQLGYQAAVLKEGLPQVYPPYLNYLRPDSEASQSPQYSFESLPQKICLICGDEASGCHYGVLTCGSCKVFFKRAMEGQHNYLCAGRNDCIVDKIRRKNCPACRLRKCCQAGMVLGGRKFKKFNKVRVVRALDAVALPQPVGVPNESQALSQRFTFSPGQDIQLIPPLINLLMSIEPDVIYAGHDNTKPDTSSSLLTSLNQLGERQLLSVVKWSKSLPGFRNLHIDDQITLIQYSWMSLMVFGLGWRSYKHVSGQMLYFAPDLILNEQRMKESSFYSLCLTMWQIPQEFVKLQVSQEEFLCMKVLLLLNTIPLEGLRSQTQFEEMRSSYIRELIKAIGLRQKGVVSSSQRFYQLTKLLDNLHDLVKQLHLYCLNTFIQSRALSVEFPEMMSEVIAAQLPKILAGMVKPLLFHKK

In the case of `NC(=O)N1C(=O)C(C(=O)c2cc(Cl)cs2)c2cc(F)c(Cl)cc21` (stereo not given), the Potency result in test [1], in [2], in [3], in [6], in [11] and in test [14] was “inactive” throughout. Besides, the Potency in test [4] is 27.3 µM (active); in [5], 27.3 µM (active); in test [7], 6.86 µM (active); in test [8], 17.2 µM (active); in test [9] it was 7.7 µM (active); in test [10], 30.6 µM (active). The Potency is 30.6 µM (active) in test [12] and 24.3 µM (active) in [15]. For the same compound, in [13], the result was inactive.
With `O=C(OCC1CO1)C1CCCCC1C(=O)OCC1CO1` (stereo not given), the Potency entry in test [1], in [2], in test [3], in [6], in test [9] and in test [10] was “inactive” in each case. Also, the Potency result in test [11], in test [12], in [14], in test [15] and in [16] was “inactive” in each case. For the same compound, the Potency in test [4] and in test [5] was 13.7 µM (active) throughout. The call in test [13] was inactive.
As to `Nc1nc2ccccc2n1Cc1ccc(F)cc1`, the Potency was 7.5 µM (active) in test [1] and 29.8 µM (active) in [15]. Further, the Potency entry in test [2], in test [3], in test [4], in test [5], in test [6] and in test [11] was “inactive” each time. Also, the Potency entry in test [12] and in test [17] was “inactive” in each case. The call in test [13] was inactive.
In the case of `COc1cccc2c1C(=O)c1c(O)c3c(c(O)c1C2=O)C[C@@](O)(C(=O)CO)C[C@@H]3O[C@H]1C[C@H](N)[C@H](O[C@@H]2CCCCO2)[C@H](C)O1`, the Potency in test [1] was 2.11 µM (active); in test [4], 11.9 µM (active); in test [5], 11.9 µM (active); in [15], 23.7 µM (active). In addition, the Potency result in test [18], in [3], in [6], in test [11], in [17] and in test [14] was “inactive” in each case. In addition, the result in test [13] was inactive.
As to `NNC(=O)c1cccc(C(=O)NN)c1`, the Potency entry in test [1], in test [2], in [3], in test [4], in test [5] and in [6] was “inactive” in each case. For the same compound, the Potency result in test [7], in [9], in [11], in test [12], in test [17] and in test [15] was “inactive” each time. Moreover, the Potency entry in test [16] was “inactive”.
For the compound `CCCCCCCCCOC(=O)c1ccc(O)cc1`, the Potency was 42.7 µM (active) in test [1], 60.3 µM (active) in test [4], 53.7 µM (active) in [10] and 53.7 µM (active) in test [12]. Moreover, the Potency result in test [2], in test [3], in test [6], in [7] and in [11] was “inactive” in each case. Also, the result in [13] was inactive.
Turning to `C=C(C)C(=O)OCC[N+](C)(C)C`, the Potency in [1] is 30.5 µM (active). Also, the Potency result in [2], in test [3], in test [4], in test [7], in test [19] and in test [9] was “inactive” throughout. The Potency entry in test [10], in [11], in [12], in test [15] and in test [16] was “inactive” in each case. The result in test [13] was inactive.
Turning to `O=C1CCCc2c1cc1ccc3cccc4ccc2c1c34`, the Potency was 9.81 µM (active) in [1] and 31 µM (active) in test [10]. The Potency entry in [20], in [2], in test [4], in test [5], in test [6] and in [7] was “inactive” in each case. In addition, the Potency result in test [11], in test [12], in test [14] and in test [15] was “inactive” each time. Besides, the outcome in [13] was inactive.
